# Measured values reported in the supplement of paper PMC10105736.
# Values without a mark were called inactive.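 Rule for the calls: active = MAPPIT score above the 99th percentile of random reference set scores in the same batch; inactive = at or below it.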
# B1: Cp190 (protein)
# chain: MGEVKSVKVDNWGVFFLQKLQNFFNKTDYCDLTLQFRDNSQLKVHRLVLSACTDYFNVLEQTCEIVDDALIMPNEFQADVVVPIVNFMYTGTLEFELKMYGKLLRTAKEMNMTVLLKLLEAHRRTMENVNRQQRPPSPKGIRRRTVGQPSSGLPQQRVLGPSPQSRNVATPIAQRANTQRGSTGNTMSRTSGGSNRSPYGDSSNVKQEPTSPFEQLRKGYNNNKRPAQTSLLSPPSKKPSLEEVKEFAEQQRMRKQIAAEYGDNDPEYDGGMLYDDVHAGDDDDDDMPPQPSTSKQQSPQGTQTQLEHGSTTIILKQDSPSQTPTIIVKDSSNAKLNHTKIIAEVLRQYPHIVKGHKNIKLKIMPNTPAAPTEKSAPATVKPPANQSSATTSPHKKLHVSFKADKSTPLITAQQKAASSQQKSGTSQTTGNQGTGANPPANTAAAQKRRIDSKTMHALIAQGAENTTGPWLCLRCGVNGRPISIPSYRGFRRHLINTHKETIDPALCEHCGWRSVNNRELHFHMYMEHQTKSLLYTFAECALCNQSYRTKGELEAHINEVHTDDNKQQCIYCNKVFEQELQLYRHMKSYHKEQALEDGIIDETDEEFLGSQDEEEEAEGDEEQEPEQTGKVRILSDISLPATSAITVQQAQQEQLQEEDVEQVQQEVKFVGADGNEVELTDEQRKEILSQLNQQQAGATAGGVVMVLSEPEAEHVKQETDEKSLAGTEEEYDDSQIYSELGAADSVESAKKNIADESKESIDNLEWAENLIAESEEQSNKEPKSDKPRDDISEKLKELTGDWTEDENDDDVDDKPATAELASELANKDPEPTVHEEEDDIDLALQSLHKGPEEATEEKASEESVTSADDAVDAVPNINSQPEKMDVDSEAADEKASKAEVQIKKEAELENDQEEFIKEDSPIPHSDSVAELREAVTASEGEDDVHLEADNIRKELLDELIAEAEKPDQEKDIVQSEENATTEALDRSVTDEDDLVPPTQVSTEQMEIDEPAAEKAAENNEDTRTADEKEAVEDKPNQTQDVTTAEKPTLESAKAGDEATSGEAASVDKVKSLISEWGDDDEDEDENGVSAAAKEEL
# B2: lobo (protein)
# chain: MPKVLFQKYKKVVSNIDPSRYSAKFKEIDEQRRSQGSESDFADEMEGEFEAEMEEMGSSEFSLSEGEPSLNIGKIDLSFPETVEEFENSPQCYPPSYYTLSPKERLLLLYAENFRKQLVLSYPKRRAMVLALPNECKVQKFVCTTIRPTAFIYTQLISSVEEIAKFVADFIQYEPLQDPINLPNRLISPETLLRKRKGNSYEMATLLVSMLIGAGHPALVVSGVAREETILNDQLAVPYPYPIVEVEVEEVKPKVEKPGQKYKLRGLPDLKSHLEEDMAEVHRQKEAEEKRIQDEIIRKQMEDLELLAVDRYHYRRSHAWVVIINNAPWSVKPKTTYTDVNGDVVEAPPTAIFIEPSTGFICETGCKQYILVDSIWNEYNYYVCKQKHQRVSELRWDLRDTKDWEHMLPGEPPEMRIYKMASDENVADEERDISEEKHLDCIGSWVERLHIGLADFEQRFPSSEKKIQYKGAIHERFSPYSQRDGKVMQLTIFNNDECTIPKVRYEYYENRSDLMRHVKYTYATDQFEEIFNKGRNDSLKSIEYFSDPSQQRKVHFFSASRIDSLELMVVEPGSLILHYKDRSDKCWYKEFEFTPAGNVLKKVTEKFLKASANDVCSNDIATRTFLFQQNKIVLKFHYTFGALTATVVEFTKPPRPDYGKELIYDEKLTKIYKANPLDPTRTNLELYRLLCEQLQYEDHLRKNFEKIFEDINNVFDLRKSEKAEPKLKFSIFDPLRNGAARAIRMRQFEEEEELKKEIASKPADFLAPYLVPYKHQEELTPEQSQNAYNACLNDLKSRFVSLLNNLQRHYEDLTSESKSLNRFLNKFENQFNNYDYKRLVQQSKDLELNKRMVQQRLTLTHEESQKKYEVVKNSLLKDPRLNFKKDDLARRASETSK
# B3: JIL-1 (protein)
# chain: MSRLQKQNYEILSGTSTSRLKNHQHPRESESLAYEEPDQMVRNHLNGQLVANGNGKTRKNSNSETMTNGKKSKLNTEGSGSGSGKTLNYNNNNNNNNSISATNGQYTNSSSKTTSASARDYTYRETISPPTPPSPPTTNVADIVCISDAESEDGRDPEREYYDQDMEEDEPNGIEIDESSSSLSKAKSNNAAAAAAAAAAAAAAAASKASSSTTPSYAMPTSNSTPLDLDNEAHQRDLEAVTDLKYYVKLYSDEAVSLNDFKIIRVLGTGAYGRVFLVRKLTRHDAGKLYAMKVLNKITVVQKRKTAEHTKTERVVLEAIQRNPFLVSLHYAFQSSSKLYLVLDFANGGELFTHLYHSENFEESRVRVYIAEVVLALEQLHQLGIIYRDIKLENILLDGEGHIVLSDFGLSKILTAENEYRAHSFCGTLEYMAPEIIRTGPPGHDSAVDWWSVGVLTFELLTGASPFATSDGQVQQSEISRRIQKEQPMIPSSFSANARDFVLKMLEKNPKRRLGGNHRDASEIKEHPFFNGINWQELRTKRRKAPYKPTLTAEDDVQNFSNEFTDQVPEDPECDAPPSRIRLFRGYTYVAPEHLEQMRRDNHCEIQYFNTGLQNIPCRPDDLELGTRTSNGAYGTCHFVVDSSTDLVFLAKIIPLSKFRPSEVDALISCALDTTNHKNIVSYHGTFREKCETWIVMEYLSGPELTASIRMDEDSCREIFLQLVMAVRHIHSKHFIHGDLKPENIMFENREDRTVKLIDFGSACYNNRFKSWKDKPRYTLDYAPPEMLADANLVTYSPAVDIYGLGATLYTMLVGHRPYRQNEDDVDHSAAAHHELRKRMRRGTFNQRSMRWESASPAFRHLVSWCLQRDPADRPTLSDILDSEWLQYGSNDPDVDIILPQQMVVDLSEDTMEQPTGGMFDDQQQLEFMHDKSAEDEGITLVSEPMDTTVATHESRRNAAAFSSVVAPTTDDEIVHERFDPAFEVQADFYGFDENAPPLPLPEEYYSELPLPEEDRQYIPPPPALIPVEPETTFRRPRTRQQRRTESQLVQPVSVATYEDSKASLRVLMQQLPPPGDNVVARIPKRTHRVVRTLPPTFGTTKREENFYGFSKTAISWRKTRASWRHFCLLINGVQQVLKVRFKKARRVYCLPHIKEEKLDHAYEKPLTFPRPKAQLKRTKREPKVPRPPTRVQPERARAMRQLYQFQ
# B4: vilya (protein)
# chain: MAKSQAGQTVEPEASKLWIHCNSCCALFCDKKHTFFLLACHHVFCERCVKVSAGRTPSDAPIFECSTCRRSVRGRQLTNSMPNHFKQLFHPEPFTIGNDFVETFQRGNHRHFDKYKERKELEMDKLFKDIEVAKSVCQKRFLEAQMLRVERKKLMQRSRYIKAEVANRKAEMHRMAQAYRSRSLTSQSSSSAQRSARGRPRGRGTATQSSSRRRSTESAKRQQITSFIHPPNNSFDL
# B5: mRpL13 (protein)
# chain: MSIAKRVQQWATFARTWHIYDCTWQNPFESAKLVKTHLLGLQKPIYHPMNDCGDHVVLINTREIALPGDEWVKRVYFHHTGYPGGASWTLAWQLHEKDPTMVMKKAVYNSMRGNLQRRHTMQRLHLFADDQVPEEILQNVTNQIRTPRSIPQRLDHIDKETLENFPNIMDYPKDYILR
# B6: eIF3c (protein)
# chain: MSRFFANGSESESESSEEEIQATNFNKASAFQFSDDEEEVKRVVRSTKEKRYENLTSIIKTIRNHKKIKDIPNTLSSFEDLTRAYQKALPVISKEENGITPRFYIRCLAELEDFINEVWEDREGRKNLSKNNSKSLGTLRQKVRKYIKDFEDDLSRFREAPDQESEAEDEVVALESDGGDAGDDSDAGVKPTEAVPKAVKSAPAKAAPADDDDSDDSIDWDSDSESETESSDDENQYQNMRERFLKRTTEKEEKDDDKRKDKRKEQKTKIRKRAEDDEDGEWETVVKGHVVEKPKMFEKDAEIDVPLVLAKLLEIMSARGKKRTDRRLQIDLLFELRDISDQHNLGTAVSVKIHFNIISAIYDYNQKISEPMKLEHWALLLEVMQSMMKLLLANADIIMSESVAEEHEEYATSPFYVRGCPLAAVERLDDEFVKLLKECDPHSNDYVSRLKDEVNVVKTIELVLQYFERSGTNNERCRIYLRKIEHLYYKFDPEVLKKKRGELPATTSTSVDVMDKLCKFIYAKDDTDRIRTRAILAHIYHHAMHDNWFQARDLVLMSHLQDNIDAADPATRILYNRMMANLGLCAFRQGNVKDAHHCLVDLMVTGKPKELLAQGLLPQRQHERSAEQEKIEKQRQMPFHMHINLELLECVYLVSAMLLEIPYIAAHEFDARRRMISKTFYQQLRSSERQSLVGPPESMREHVVAAAKAMRCGNWQACANFIVNKKMNTKVWDLFYESDRVREMLTKFIKEESLRTYLFTYSNVYTSISIPSLAQMYELPVPKVHSIISKMIINEELMASLDDPSETVGMHRSEPSRLQALAMQFVDKVTNLVDVNEKVFDMKQGNFFQRGNMGNRGDRGYNRNQNNQGGNWLGQRRDRNNRNRNQRGHHKNNQDRQQQQQQQVQTIDEE
# B7: Snap25 (protein)
# chain: MPADPSEEVAPQVPKTELEELQINAQGVADESLESTRRMLALCEESKEAGIRTLVALDDQGEQLDRIEEGMDQINADMREAEKNLSGMEKCCGICVLPCNKSQSFKEDDGTWKGNDDGKVVNNQPQRVMDDRNGMMAQAGYIGRITNDAREDEMEENMGQVNTMIGNLRNMALDMGSELENQNRQIDRINRKGESNEARIAVANQRAHQLLK
# B8: CG5382 (protein)
# chain: MGLCKCPKRLVTNQFCFEHRVNVCEHCMVQSHPKCIVQSYLQWLRDSDYISNCTLCGTTLEQGDCVRLVCYHVFHWDCLNARQAALPANTAPRGHQCPACSVEIFPNANLVSPVADALKSFLSQVNWGRNGLGLALLSEEQSSSLKAIKPKVASQAAVSNMTKVHHIHSGGERERTKPNGHDAVSPHSVLLMDAFNPPSAGDYASSRRPLLPRQSPIGGTDRDDNKYQRRTPAELFSRWTRRFYAPSSRPPWRRTWFLVTAGILAFVLFVYLMAWLGRGGSDAVDEGWNNPNPQPNHYE
# B9: 128up (protein)
# chain: MSTILEKISAIESEMARTQKNKATSAHLGLLKAKLAKLRRELISPKGGGGGTGEAGFEVAKTGDARVGFVGFPSVGKSTLLSNLAGVYSEVAAYEFTTLTTVPGCIKYKGAKIQLLDLPGIIEGAKDGKGRGRQVIAVARTCNLIFMVLDCLKPLGHKKLLEHELEGFGIRLNKKPPNIYYKRKDKGGINLNSMVPQSELDTDLVKTILSEYKIHNADITLRYDATSDDLIDVIEGNRIYIPCIYLLNKIDQISIEELDVIYKIPHCVPISAHHHWNFDDLLELMWEYLRLQRIYTKPKGQLPDYNSPVVLHNERTSIEDFCNKLHRSIAKEFKYALVWGSSVKHQPQKVGIEHVLNDEDVVQIVKKV
# What was measured:
# Assay in all cases: MAPPIT interaction score (arbitrary units); higher = stronger binary interaction signal, active = hit call of the paper
# [1] = biological target: mod(mdg4); conditions: pair source set: Lit-BM-16
# [2] = biological target: su(Hw); conditions: MAPPIT configuration: N-C; pair source set: Lit-BM-16
# [3] = biological target: msd5; conditions: MAPPIT configuration: N-N; pair source set: Curagen_low_conf
# [4] = biological target: msl-2; conditions: pair source set: Lit-BM-16
# [5] = biological target: mwh; conditions: MAPPIT configuration: N-N; pair source set: Curagen_high_conf
# [6] = biological target: nSyb; conditions: MAPPIT configuration: N-N; pair source set: DPIM
# [7] = biological target: ninaD; conditions: MAPPIT configuration: N-C; pair source set: screen_4
# [8] = biological target: nos; conditions: MAPPIT configuration: N-N; pair source set: Curagen_high_conf
# 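Note: HEK293T cells with Epo stimulation, STAT-responsive firefly luciferase reporter, fold induction versus unstimulated cells divided by the larger fold induction of two negative controls lacking either bait or prey.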
binder,measurement,setting,value
B1,MAPPIT interaction score,[1]; MAPPIT configuration: N-C,2.63
same,MAPPIT interaction score,[1]; MAPPIT configuration: N-N,-0.119
same,MAPPIT interaction score,[2],-0.381
B2,MAPPIT interaction score,[3],2.32
B3,MAPPIT interaction score,[4]; MAPPIT configuration: N-C,0.534
same,MAPPIT interaction score,[4]; MAPPIT configuration: N-N,0.0488
B4,MAPPIT interaction score,[5],0.602
B5,MAPPIT interaction score,[6],-0.207
B6,MAPPIT interaction score,[6],0.214
B7,MAPPIT interaction score,[6],0.399
B8,MAPPIT interaction score,[7],0.641
B9,MAPPIT interaction score,[8],0.2
